Records with an inconclusive call do not appear. The source made the active and inactive calls. Unless noted, calls come from the whole dose curve; as a rule, active = well fitted curve in the direction sought with a large enough effect in the repeat runs; inconclusive = weak or mixed curves; inactive = no such curve, though single readings can be large; an effect the other way counts as inactive or inconclusive.
Assays:
[1] = qHTS assay to identify small molecule antagonists of the estrogen related receptor (ERR) signaling pathway from Tox21 library - cell viability counter screen (AID 1224834); note: nearly all actives have a fitted effect of over 30% in size
Method in brief: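 ERR cells, 2,000/well; 6 h settle at 37 C/5% CO2; pin-tool compound transfer in DMSO; 17.5 h at 37 C; CellTiter-Fluor, 30 min; fluorescence intensity.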

[2] = target: Luciferin 4-monooxygenase (Photinus pyralis) (UniProt P08659); assay: qHTS assay to identify small molecule inhibitors of firefly luciferase (AID 1224835); note: nearly all actives have a fitted effect of over 25% in size
Method in brief: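 Inhibition of purified Photinus luciferase is measured by luminescence. Substrate levels (D-luciferin, ATP) sit at their KM values. Each compound is tested in a concentration series.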

[3] = qHTS assay to identify small molecule agonists of the constitutive androstane receptor (CAR) signaling pathway - cell viability counter screen (AID 1224836); note: nearly all actives have a fitted effect of over 45% in size
Method in brief: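 Cell viability multiplexed with the CAR agonist screen: CellTiter-Fluor fluorescence after 23 hr at 37 C. HepG2-CYP2B6-hCAR cells got compounds at 15 concentrations with PK11195 at 0.75 uM final.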

[4] = qHTS assay to identify small molecule antagonists of the constitutive androstane receptor (CAR) signaling pathway - cell viability counter screen (AID 1224837); note: nearly all actives have a fitted effect of over 45% in size
Method in brief: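 Viability was measured with CellTiter-Fluor in a HepG2 line carrying stably transfected hCAR and a CYP2B6-2.2kb construct. Cells were exposed for 23 hr at 37 C to 15 compound concentrations with 50 nM CITCO as agonist.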

[5] = qHTS assay to identify small molecule antagonists of the estrogen related receptor signaling pathway with the pleiotropic PPARgamma coactivator (PGC) from Tox21 10K library - cell viability counter screen (AID 1224840; active = well fitted cell-killing curve with a large enough effect in the repeat runs, not every such curve was filed as active; note: nearly all actives have a fitted effect of over 40% in size)
Method in brief: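 Multiplexed viability counter screen in the PGC/ERR cell line: cells treated with DMSO-dissolved compounds for 17.5 hours at 37 C, then viability measured as CellTiter-Fluor fluorescence.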

[6] = target: Thyrotropin receptor (Homo sapiens) (UniProt P16473); assay: qHTS assay to identify small molecule agonists of the thyroid stimulating hormone receptor (TSHR) signaling pathway (AID 1224843; calls by dose curve; note: nearly all actives have a fitted effect of over 45% in size)
Method in brief: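 A cell-based cAMP HTRF format was run in TSHR-transfected HEK293 cells, 800 per well. Treatment: 30 min, room temperature. Detection: 1 h with labelled cAMP and anti-cAMP cryptate. Concentration-response over 15 points, three replicates.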

[7] = qHTS assay to identify small molecule agonists of the hypoxia (HIF-1) signaling pathway - cell viability counter screen (AID 1224844; calls by dose curve; note: nearly all actives have a fitted effect of over 50% in size)
Method in brief: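 Cytotoxicity was measured in parallel with the HRE-driven beta-lactamase readout: after 17 hrs of compound exposure at 37C, HRE-bla ME-180 cells received CellTiter-Glo and luminescence was recorded 30 min later.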

[8] = qHTS assay to identify small molecule agonists of H2AX (AID 1224845; active = well fitted activation curve with a large enough effect in the signal ratio in the repeat runs, not every such curve was filed as active; the % refers to the signal ratio; note: potency is the fitted concentration of half-maximal effect)
Method in brief: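 Phospho-H2AX Ser139 measured by HTRF (ex 320 nm; em 665 and 620 nm) after 24 hr antibody incubation. Compounds, 15 concentrations, 0.76% DMSO, were applied to CHO-K1 cells for 3hr at 37C before lysis.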

[9] = qHTS assay to identify small molecule agonists of H2AX - cell viability counter screen (AID 1224847; calls by dose curve;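 note: wild-type CHO-K1 cells; top concentration of the series differs between compounds; nearly all actives have a fitted effect of over 30% in size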)
Method in brief: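 Counter-screen for viability: CellTiter-Glo ATP luminescence read after 3 h compound treatment (15-point titration, 0.76% DMSO final) of CHO-K1 cells at 37C, with 30 min room-temperature reagent incubation.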

[10] = qHTS RealTime-Glo MT Cell Viability Assay in HepG2 cells - 24 hour (AID 1224867); note: nearly all actives have a fitted effect of over 50% in size
Method in brief: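 HepG2 suspension premixed with RealTime-Glo reagents is plated at 600 cells per well and left 5 h at 37 C/5% CO2. Compounds in DMSO then go in, and bioluminescence reflecting viable cell number is recorded over 40 h.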

[11] = qHTS RealTime-Glo MT Cell Viability Assay in HEK293 cells - 32 hour (AID 1224868); note: nearly all actives have a fitted effect of over 50% in size; note: potency is the fitted concentration of half-maximal effect
Method in brief: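 Reads taken at 0, 8, 16, 24, 32 and 40 h from the same wells. HEK293 cells (600/well) carried RealTime-Glo reagents from seeding, with compound added after a 5 h settle at 37 C.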

[12] = target: Nuclear receptor subfamily 1 group I member 3 (Homo sapiens) (UniProt Q14994); assay: qHTS assay to identify small molecule antagonists of the constitutive androstane receptor (CAR) signaling pathway (AID 1224838);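 note: HepG2 cells stably expressing hCAR with CYP2B6 luciferase reporter stimulated by CITCO; nearly all actives have a fitted effect of over 40% in size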
Method in brief: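 Antagonist mode used CITCO at a final 50 nM to activate CAR in human hepatoma HepG2 cells carrying stable hCAR and a 2.2 kb CYP2B6 promoter-luciferase construct. Compounds were tested at 15 concentrations over 24 h, with luminescence as the end point.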

[13] = qHTS assay to identify small molecule agonists of the hypoxia (HIF-1) signaling pathway (AID 1224846; active = well fitted activation curve with a large enough effect in the signal ratio in the repeat runs, not every such curve was filed as active; the % refers to the signal ratio)
Method in brief: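 Compounds from the Tox21 10K library, dissolved in DMSO, are tested for induction of a hypoxia response element–controlled beta-lactamase reporter in ME-180 cells. Exposure lasts 17 hrs at 37C after a 5 hr settling period, followed by CCF4-AM FRET substrate.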

[14] = A CellTox Green Cytotoxicity Assay to monitor cytotoxicity in HEK293 cells - 0 hour (AID 1224869); note: nearly all actives have a fitted effect of over 50% in size
Method in brief: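 Cells (HEK293, 600/well) and dye reagent are dispensed together. After 5 h at 37 C, 23 nL compound is pinned in. Plates stay at 37 C for 40 h with fluorescence read at 0h, 8h, 16h, 24h, 32h and 40h.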

[15] = target: Nuclear receptor subfamily 1 group I member 3 (Homo sapiens) (UniProt Q14994); assay: qHTS assay to identify small molecule agonists of the constitutive androstane receptor (CAR) signaling pathway (AID 1224839); note: nearly all actives have a fitted effect of over 15% in size; note: potency is the fitted concentration of half-maximal effect
Method in brief: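 Luminescent ONE-Glo read-out after 24 hr, 37 C exposure of double-stable HepG2-CYP2B6-hCAR reporter cells to a 15-point compound series, in the presence of 0.75 uM PK11195 (final).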

[16] = qHTS assay to identify small molecule antagonists of the estrogen related receptor signaling pathway with the pleiotropic PPARgamma coactivator (PGC) from Tox21 10K library (AID 1224841; call rule not given here)
Method in brief: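 Steps: plate 2,000 PGC/ERR cells per well; incubate 6 h at 37 C with 5% CO2; transfer compounds from DMSO stocks by pin tool; incubate 18 h at 37 C; add One-Glo; measure luminescence 30 min later.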

[17] = qHTS assay to identify small molecule agonists of the estrogen related receptor signaling pathway with the pleiotropic PPARgamma coactivator (PGC) from Tox21 10K library (AID 1224842); note: nearly all actives have a fitted effect of over 15% in size
Method in brief: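 Luminescence from One-Glo (30 min, room temperature) measured after PGC/ERR cells had 18 h at 37 C with pinned compound (23 nL in DMSO). Cells had been seeded at 2,000 per well and pre-incubated 6 h.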

[18] = qHTS assay to identify small molecule antagonists of the estrogen related receptor (ERR) signaling pathway from Tox21 library (AID 1224848); note: nearly all actives have a fitted effect of over 50% in size
Method in brief: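 ERR cell line, 2,000 cells/well. 6 h settle, then compound (DMSO) added; 18 h at 37 C; ONE-Glo luminescence after 30 min RT.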

[19] = qHTS assay to identify small molecule agonists of the estrogen related receptor (ERR) signaling pathway from Tox21 library (AID 1224849; calls by dose curve; note: nearly all actives have a fitted effect of over 15% in size); conditions: ERR reporter cell line, ONE-Glo luciferase, 18 h; at 92.4 µM (top of the series) unless noted
Method in brief: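 Cells carrying the ERR reporter were plated and allowed to settle for 6 h, exposed to library compounds for 18 h at 37 C, then lysed with ONE-Glo and luminescence measured.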
% is set by controls: 0 for no effect and ±100 for the full control effect.

Sequence of Nuclear receptor subfamily 1 group I member 3 (Homo sapiens) (Q14994 whole entry, looked up): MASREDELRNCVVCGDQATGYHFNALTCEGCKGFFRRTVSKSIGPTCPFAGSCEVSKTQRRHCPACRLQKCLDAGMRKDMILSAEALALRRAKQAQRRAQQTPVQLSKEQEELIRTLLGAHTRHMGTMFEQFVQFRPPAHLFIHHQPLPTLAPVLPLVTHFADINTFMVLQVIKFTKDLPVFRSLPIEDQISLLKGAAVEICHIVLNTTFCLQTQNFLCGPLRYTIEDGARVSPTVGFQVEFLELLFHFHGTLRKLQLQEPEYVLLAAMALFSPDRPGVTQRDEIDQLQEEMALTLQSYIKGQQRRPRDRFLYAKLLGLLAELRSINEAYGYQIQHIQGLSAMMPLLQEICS
Sequence of Thyrotropin receptor (Homo sapiens) (P16473 whole entry, looked up): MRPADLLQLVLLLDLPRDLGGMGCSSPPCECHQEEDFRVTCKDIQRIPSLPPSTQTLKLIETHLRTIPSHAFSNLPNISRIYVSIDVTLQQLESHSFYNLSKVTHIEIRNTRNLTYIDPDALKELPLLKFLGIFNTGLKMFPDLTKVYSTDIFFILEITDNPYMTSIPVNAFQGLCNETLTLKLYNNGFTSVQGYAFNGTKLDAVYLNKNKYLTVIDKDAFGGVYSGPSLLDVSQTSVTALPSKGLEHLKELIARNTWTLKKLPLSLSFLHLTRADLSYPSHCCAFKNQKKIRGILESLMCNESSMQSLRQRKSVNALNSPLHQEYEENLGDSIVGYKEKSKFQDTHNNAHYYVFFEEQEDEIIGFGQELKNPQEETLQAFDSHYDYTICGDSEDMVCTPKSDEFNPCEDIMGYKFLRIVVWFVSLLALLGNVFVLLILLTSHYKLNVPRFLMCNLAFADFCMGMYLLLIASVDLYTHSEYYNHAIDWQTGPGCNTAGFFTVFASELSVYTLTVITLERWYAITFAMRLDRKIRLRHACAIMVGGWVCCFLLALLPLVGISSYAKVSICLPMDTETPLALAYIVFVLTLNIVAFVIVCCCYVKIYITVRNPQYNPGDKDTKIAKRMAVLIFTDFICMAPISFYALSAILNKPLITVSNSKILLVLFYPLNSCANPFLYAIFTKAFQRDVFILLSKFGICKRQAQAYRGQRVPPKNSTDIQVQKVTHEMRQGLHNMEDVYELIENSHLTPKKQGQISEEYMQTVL
Sequence of Luciferin 4-monooxygenase (Photinus pyralis) (P08659 whole entry, looked up): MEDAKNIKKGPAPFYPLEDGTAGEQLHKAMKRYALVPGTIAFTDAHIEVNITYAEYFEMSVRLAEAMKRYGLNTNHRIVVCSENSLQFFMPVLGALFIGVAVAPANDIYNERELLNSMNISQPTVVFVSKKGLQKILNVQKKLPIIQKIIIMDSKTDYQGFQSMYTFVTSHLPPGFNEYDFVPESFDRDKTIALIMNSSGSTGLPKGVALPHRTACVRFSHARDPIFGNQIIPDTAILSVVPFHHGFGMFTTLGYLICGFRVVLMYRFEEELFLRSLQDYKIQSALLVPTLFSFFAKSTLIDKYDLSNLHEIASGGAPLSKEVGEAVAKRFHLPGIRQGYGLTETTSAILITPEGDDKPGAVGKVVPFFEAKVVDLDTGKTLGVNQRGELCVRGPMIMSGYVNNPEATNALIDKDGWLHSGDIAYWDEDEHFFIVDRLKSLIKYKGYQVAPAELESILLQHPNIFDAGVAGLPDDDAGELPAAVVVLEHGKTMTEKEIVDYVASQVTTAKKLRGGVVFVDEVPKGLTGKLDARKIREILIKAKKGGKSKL

CC1(C)CC(=O)CC(C)(C)N1
inactive: Potency [1] | Potency [2] | Potency [3] | Potency [4] | Potency [5] | Potency [6] | Potency [7] | Potency [8] | Potency [9] | outcome [10] | Potency [11]

O=C(c1ccc(Cl)cc1)c1ccc(Cl)cc1
inactive: Potency [1] | Potency [2] | Potency [3] | Potency [12] | Potency [5] | Potency [8] | outcome [13] | outcome [10] | Potency [11] | Potency [14]

Nc1ncnc2c1ncn2[C@@H]1O[C@H](CO)[C@@H](O)[C@H]1O
active: Potency [8] 31 µM
inactive: Potency [1] | Potency [2] | Potency [3] | Potency [12] | Potency [5] | Potency [6] | Potency [7] | Potency [9] | outcome [10] | Potency [14]

O=S(=O)(O)c1cc(Cl)c(Cl)cc1Cl
inactive: Potency [1] | Potency [2] | Potency [3] | Potency [12] | Potency [15] | Potency [5] | Potency [6] | Potency [8] | outcome [13] | Potency [9] | outcome [10] | Potency [11] | Potency [14]

CC(C)(C)N
inactive: Potency [1] | Potency [2] | Potency [3] | Potency [12] | Potency [15] | Potency [5] | Potency [6] | Potency [7] | Potency [8] | outcome [13] | Potency [9] | outcome [10] | Potency [14]

CCCC1CCOC(C)S1 (stereo unspecified)
inactive: Potency [1] | Potency [2] | Potency [3] | Potency [4] | Potency [5] | Potency [6] | Potency [8] | outcome [13] | Potency [9] | outcome [10] | Potency [14]

O=C(NC1CCN(CCc2c[nH]c3ccccc23)CC1)c1ccccc1
inactive: Potency [1] | Potency [3] | Potency [4] | Potency [12] | Potency [15] | Potency [5] | Potency [6] | Potency [7] | Potency [8] | outcome [13] | Potency [9] | outcome [10] | Potency [14]
active: Potency [11] 7.56 µM

CC/C=C/CCO
inactive: Potency [1] | Potency [2] | Potency [3] | Potency [5] | Potency [16] | Potency [17] | Potency [8] | Potency [9] | Potency [18] | activity change, positive = activation [19] 5.37% | outcome [10] | Potency [11] | Potency [14]

CCCCOc1ccc(N)cc1
inactive: Potency [1] | Potency [3] | Potency [4] | Potency [12] | Potency [5] | Potency [16] | Potency [6] | Potency [7] | Potency [9] | Potency [18] | activity change, positive = activation [19] 3.06% | outcome [10] | Potency [11] | Potency [14]

CCOCCn1c(N2CCCN(C)CC2)nc2ccccc21
inactive: Potency [1] | Potency [2] | Potency [3] | Potency [5] | Potency [7] | Potency [8] | Potency [9] | outcome [10] | Potency [11] | Potency [14]

COc1ccnc2c1CCCCC2S(=O)c1nc2ccccc2[nH]1 (stereo unspecified)
inactive: Potency [1] | Potency [3] | Potency [4] | Potency [12] | Potency [5] | Potency [6] | outcome [13] | Potency [9] | outcome [10] | Potency [14]
active: Potency [15] 23.7 µM

Source: PubChem BioAssay (Tox21)
